# Giardia killer – Small Molecules that selectively kill Giardia lamblia: qHTS. Giardia lamblia trophozoite viability. activity change, % at 7.66 µM, hits read low. actives 0.15% (n = 340,000); in the data active = activity change below about -80%; inconclusive = between about -30% and that limit;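 also: parasites exposed to compound for two days anaerobically before the ATP read; % is scaled to controls: 0 for no effect and ±100 for the full control effect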
#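 Anaerobic 48 hrs incubation at 37 deg C of 100 trophozoites/well with test compounds; ATPLite 1-Step luminescence, 15-30 min RT, reports cellular ATP as viability.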
# ERG Ets-DNA blk – qHTS for Small Molecule Inhibitors of the ERG Ets/DNA interaction; Transcriptional regulator ERG (Homo sapiens), P11308; actives 0.028% (n = 370,000); fluorescence polarization, His-ERG Ets domain / labelled DNA; Potency, µM (series often up to 76.9 µM), for inactives: at the highest dose FP activity, negative = inhibition, hits mostly inhibitors; AID 624246, 2012; active = well fitted inhibition curve with a large enough effect in the polarisation, with a control signal flat; inconclusive = small, poorly fitted or top-dose-only effect, or effect the other way, or a change in a side signal; inactive = no such curve, though single readings can be large or run the other way; the % refers to the polarisation;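 also: polarization taken with two DNA probes labelled with fluorescein and Texas red; potency is read from the fitted curve at half-maximal effect; % of control where 0% means no effect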
# Target sequence (P11308 whole entry, looked up, the tested form may be a part): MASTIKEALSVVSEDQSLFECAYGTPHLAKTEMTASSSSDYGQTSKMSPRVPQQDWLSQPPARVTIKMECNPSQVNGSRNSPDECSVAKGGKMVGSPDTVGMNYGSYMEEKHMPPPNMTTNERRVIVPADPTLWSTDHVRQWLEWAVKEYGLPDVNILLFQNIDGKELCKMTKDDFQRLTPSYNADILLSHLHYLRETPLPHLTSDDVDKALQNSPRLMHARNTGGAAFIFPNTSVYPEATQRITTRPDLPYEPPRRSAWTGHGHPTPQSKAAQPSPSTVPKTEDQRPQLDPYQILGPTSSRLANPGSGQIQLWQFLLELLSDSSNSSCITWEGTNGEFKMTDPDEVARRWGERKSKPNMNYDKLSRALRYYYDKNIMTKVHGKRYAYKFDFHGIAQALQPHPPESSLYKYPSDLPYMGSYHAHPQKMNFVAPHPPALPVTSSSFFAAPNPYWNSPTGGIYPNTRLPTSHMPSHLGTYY
#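 His-tagged ERG Ets domain (1 uM in the protein solution; 300mM KCl, 50mM Tris-HCl, 1mM EDTA, 1mM DTT, pH 7.5) received compound, then a probe mix of 5 nM fluorescein-DNA and 100nM Texas-615-DNA. Fluorescence polarization was read for both dyes.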
# a7 integrin act – qHTS for Activators of Integrin-Mediated Alleviation for Muscular Dystrophy | alpha7betagal myoblasts, beta-gal FDG fluorescence, 48 h | Potency, µM (top dose mostly 38.3 µM), for inactives: at the highest dose activation, usual class: activators | actives 0.064% (n = 350,000) | AID 624291, 2012;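 also: potency is read from the fitted curve at half-maximal effect; 100% = response of the positive control SU9516; nearly all actives have a fitted effect of over 60% in size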
#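 Alpha7betagal+/- myoblasts (passage 13) were plated 16-24 hr, then exposed to compounds (1:260 dilution of DMSO stock) for 48 hours at 37C. After MPER lysis, β-galactosidase reporter activity was read as FDG fluorescence (ex 480/em 540) after 30 minutes.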
# Gal4-VP16 FLuc – VP16 counterscreen qHTS for inhibitors of ROR gamma transcriptional activity | Potency, µM (series often up to 53.6 µM), for inactives: top-dose activity, negative = inhibition, actives largely listed as inhibitors | Drosophila S2 Gal4-VP16 UAS-luciferase, luminescence, 20 h | actives 3.5% (n = 310,000) | AID 2546, 2010;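 also: Gal4-VP16 expression switched on by copper sulfate through the metallothionein promoter; potency is read from the fitted curve at half-maximal effect; % is scaled to controls: 0 for no effect and ±100 for the full control effect; nearly all actives have a fitted effect of over 50% in size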
# RORgamma inh – qHTS for inhibitors of ROR gamma transcriptional activity. Nuclear receptor ROR-gamma (Mus musculus), P51450. Drosophila S2 Gal4-RORgamma UAS-luciferase reporter, 20 h. Potency, µM (highest dose often 53.6 µM), for inactives: top-dose activity change, negative = inhibition, usual class: inhibitors. actives 5.4% (n = 310,000). AID 2551, 2010; also: potency is read from the fitted curve at half-maximal effect; % is scaled to controls: 0 for no effect and ±100 for the full control effect; nearly all actives have a fitted effect of over 60% in size
#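 In this cell-based reporter format, copper sulfate (700 uM final) drives Gal4–ROR gamma fusion expression from a metallothionein promoter in Drosophila Schneider cells; compounds preincubated 1 hr, reporter read after 20 hr at ambient temperature.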
# Starred values were filed as active, the others as inactive; ? = inconclusive; · = no result given; [ ] = remark or other dose. The entries come from a sample that favours hits as a whole. Unless noted, calls follow the shape of the dose curve; as a rule, active = well fitted curve in the direction sought with a large enough effect; inconclusive = small, poorly fitted or top-dose-only effect, or another doubt; inactive = no such curve, though single readings can be large; an effect the other way counts as inactive or inconclusive.
SMILES,Giardia killer,ERG Ets-DNA blk,a7 integrin act,Gal4-VP16 FLuc,RORgamma inh
S=C(Nc1ccccc1)N1CCc2ccccc21,-12,-13%,2%,16µM*,11µM*
Cc1cccc(Cc2cnc(N3C(=N)SC(c4ccccc4)C3=O)s2)c1 (centres undefined),4,12%,-50%,1.3µM*,?
Cc1cc(N/N=C/c2ccc(Cl)cc2Cl)nc(NCc2ccccc2)n1,-5,-1%,-48%,?,?
CCNC(=S)N=Nc1c(O)[nH]c2ccc([N+](=O)[O-])cc12,-5,1%,18%,11µM*,2µM*
O=C(NC(=S)Nc1cccc2ncccc12)c1ccco1,7,4%,0%,-1%,?
C=C(C)Cn1c(SCC(=O)Nc2cccc(Cl)c2)nc2sc3c(c2c1=O)CCCC3,·,-3%,·,·,·
CC(NC(=S)NCCCN1CCOCC1)C1CC2CCC1C2 (centres undefined),10,-2%,1%,?,5.6µM*
COc1ccccc1/C=C/C(=O)NC(=S)Nc1ccccn1,20,4%,-52%,5.6µM*,4.5µM*
COc1ccccc1OCC(=O)N/N=C/c1cccc2cccnc12,17,9%,14%,?,18µM*
O=[N+]([O-])c1c(Nc2ccc(O)cc2)cc(Cl)c2nonc12,9,9%,-3%,4.5µM*,5.6µM*
COc1cc2cc(CCCOC(=O)c3ccc(C(F)(F)F)cc3)oc(=O)c2cc1OC,-1,-11%,14%,·,·
Cc1ccc(NC(=O)C2COc3ccccc3O2)cc1S(=O)(=O)N1CCOCC1 (centres undefined),9,6%,-1%,·,·
COc1ccc(-c2cc3c(nn2)-c2ccccc2C3=O)cc1,?,-2%,-25%,?,2.5µM*
CC(C)OC(=O)[C@@H]1CC[C@H](C)[C@@H](CCC[C@@H]2CC=C[C@H](CC#N)O2)O1,·,·,·,4%,?
CC(=O)OCC1OC(c2ccc3c(c2)OCO3)C=CC1OC(C)=O (centres undefined),·,·,·,-2%[10 µM],-7%[10 µM]
CN1CCN(C(=S)c2cn(Cc3ccccc3F)c3ccccc23)CC1,-4,-1%,0%,6%,11µM*
Cc1cccc(NC(=O)CCC(=O)N/N=C/c2cc([N+](=O)[O-])ccc2O)c1,-9,4%,24%,-7%,8.9µM*
CC(C)c1nc2sc3c(N4CCCCC4)ncnc3c2c2c1CCCC2,·,9%,·,·,·
CN(C)S(=O)(=O)c1ccc(NC(=S)NC(=O)Cc2ccccc2)cc1,-13,1%,14%,10%,-18%
Cc1cc(C)nc(SCC(=O)Nc2ccnc3ccccc23)n1,-5,8%,-47%,0.89µM*,2.2µM*
CC1CCN(c2ncnc3c2c(-c2ccccc2)cn3-c2ccc(Br)cc2)CC1,·,0%,·,·,·
CCOC(=O)c1ccc(NC(=O)c2ccc3c(c2)c(C)c(C)n3Cc2ccc(F)cc2)cc1,·,1%,·,·,·
Cc1ccccc1CNC(=O)c1c(C)oc2c1C1=NCCN1C=N2,·,9%,·,·,·
O=C(Nc1cccc([N+](=O)[O-])c1)c1cc2ccccc2cc1O,3,5%,-5%,4.5µM*,5µM*
Nc1c(C(=O)N2CCOCC2)sc2nc3c(cc12)CCC3,-4,13%,11%,?,?
SMILES,Giardia killer,ERG Ets-DNA blk,a7 integrin act,Gal4-VP16 FLuc,RORgamma inh
CCc1cc2c(cc3c(=O)n(CCCC(=O)NCc4cccc(Br)c4)ncn32)s1,·,-3%,·,·,·
S=C(NCCc1ccccc1)Nc1ccccc1N1CCOCC1,10,-7%,-21%,?,1%
COc1ccc(N(CC(=O)NCCC(C)C)C(=O)c2snc(C(=O)NC3CCCCC3)c2N)c(OC)c1,2,3%,10µM*,1%,12%
O=C(NC1=NCCS1)c1cc(-c2ccc(-c3ccccc3)cc2)nc2ccccc12,-6,17%,24%,5µM*,3.5µM*
S=C(NC1CCCCCC1)NC1CCCC1,15,-2%,-1%,10µM*,1.6µM*
CN(C)Cc1c(C(=O)N/N=C/C2CC=CCC2)nnn1-c1nonc1N (centres undefined),-2,-11%,2%,5%,0%
CC(C)N1CCN(S(=O)(=O)c2ccccc2)c2ccccc21,-19,-8%,-14%,·,·
O=C(NN=C(Cc1ccccc1)Cc1ccccc1)c1ccccc1O,13,-7%,-25%,?,3.5µM*
CCc1nnc(NC(=O)CSc2nnc(COc3ccccc3C)o2)s1,-11,-4%,20%,?,11µM*
COc1ccc(NS(=O)(=O)c2cccc(C(=O)N/N=C/c3cn(-c4ccccc4)nc3-c3ccccc3)c2)cc1,2,-6%,19%,2%,?
Cc1cc(Nc2ncc(Cl)cc2Cl)n(-c2ccccc2C)n1,38,-6%,10%,?,8.9µM*
COc1ccc(/C=C/C(=O)Oc2cccc(/C=N/NC(=O)c3cccc(F)c3)c2)cc1,-11,6%,-8%,?,?
CCn1ccc2cc(S(=O)(=O)N3CCC(C(=O)NCc4ccc(OC)cc4)CC3)ccc21,·,-1%,·,·,·
CC(C)N(Cc1ccccc1)C(=S)NCc1ccccc1,-1,1%,-5%,-4%,?
Cc1oc(-c2ccc3c(c2)OCCO3)cc1C(=O)NCC(=O)O,3,0%,3%,?,7.1µM*
O=C(NNc1nc(-c2ccc(F)cc2)cs1)c1ccccc1,-20,10%,-26%,?,5µM*
O=C(Cc1c(F)cccc1Cl)OCN1C(=O)c2ccccc2C1=O,5,1%,-19%,-3%,0%
COc1cc(C)c(NC(=O)C2CCN(S(=O)(=O)c3cccs3)CC2)cc1OC,-2,7%,19%,·,·
CC1(C(=O)NCc2ccc(F)cc2)Oc2ccccc2NC1=O (centres undefined),0,11%,17%,0.32µM*,-57%
O=C(O[C@@H]1Cc2c(O)cc(O)cc2OC1c1ccc(O)c(O)c1)c1cc(O)c(O)c(O)c1 (some centres undefined),·,·,·,-5%,-32%
CCS(=O)(=O)N1Cc2ccccc2CC1C(=O)Nc1nc2ccccc2s1 (centres undefined),-3,-2%,20%,4.5µM*,3.5µM*
